# Six1-Eya2 inh – qHTS Assay for Inhibitors of the Six1/Eya2 Interaction; activity change, % (test concentration not listed); AlphaScreen GST-Six1/His-Eya2 binding, biochemical; stronger effect = lower value; Homeobox protein SIX1 (Homo sapiens) + Protein phosphatase EYA2 (Homo sapiens), …; AID 651725, 2012; 360,000 tested, 0.56% active; in the data active = activity change below about -65%; inconclusive = mostly about -30% to -63%
# Target sequence (O00167 whole entry, looked up): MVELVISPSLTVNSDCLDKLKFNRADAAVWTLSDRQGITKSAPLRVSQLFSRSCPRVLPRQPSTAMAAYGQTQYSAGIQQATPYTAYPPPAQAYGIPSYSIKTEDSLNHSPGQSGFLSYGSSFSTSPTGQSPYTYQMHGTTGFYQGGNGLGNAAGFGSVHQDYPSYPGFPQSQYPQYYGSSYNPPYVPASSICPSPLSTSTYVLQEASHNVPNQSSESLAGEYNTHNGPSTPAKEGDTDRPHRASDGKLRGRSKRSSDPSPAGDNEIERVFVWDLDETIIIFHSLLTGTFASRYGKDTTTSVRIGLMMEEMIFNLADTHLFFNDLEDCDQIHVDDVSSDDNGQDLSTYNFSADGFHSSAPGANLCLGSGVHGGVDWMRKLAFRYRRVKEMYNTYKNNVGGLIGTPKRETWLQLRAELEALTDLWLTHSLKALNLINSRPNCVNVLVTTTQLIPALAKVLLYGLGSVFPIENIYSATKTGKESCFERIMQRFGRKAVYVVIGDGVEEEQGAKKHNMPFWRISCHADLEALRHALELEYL
# Target sequence (Q15475 whole entry, looked up): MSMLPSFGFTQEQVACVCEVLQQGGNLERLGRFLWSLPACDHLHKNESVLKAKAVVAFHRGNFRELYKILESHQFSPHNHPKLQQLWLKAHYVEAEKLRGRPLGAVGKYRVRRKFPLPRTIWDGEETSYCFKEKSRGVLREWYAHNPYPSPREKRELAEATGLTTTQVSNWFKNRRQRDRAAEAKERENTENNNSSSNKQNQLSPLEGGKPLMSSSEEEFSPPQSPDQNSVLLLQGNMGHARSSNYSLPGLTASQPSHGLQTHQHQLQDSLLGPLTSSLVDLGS
#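 GST-Six1 + His-Eya2 (5X stock: 250/500 nM); Tris pH 8.0, 300 mM NaCl, 0.05% BSA, 0.02% Tween 20; GSH donor/Ni acceptor beads; 1 h 37 °C dark; AlphaScreen readout.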
# Eya2 inh – qHTS Assay for Inhibitors of the Phosphatase Activity of Eya2 | recombinant Eya2, OMFP fluorescence dephosphorylation (OMFP is methylfluorescein phosphate) | Potency, µM (series often up to 76.9 µM), for the others: at the highest dose activity, negative = inhibition, hits mostly inhibitors | Protein phosphatase EYA2 (Homo sapiens), O00167 | 330,000 tested, 0.006% active; also: potency is read from the fitted curve at half-maximal effect
#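 Eya2 protein (added as 0.2 uM solution) was preincubated with compound for 10 min at ambient temperature in 50 mM HEPES pH 7.5, 50 mM NaCl, 5 uM MgCl2, 0.05% BSA, 1 mM DTT. OMFP (added at 50 uM) then reacted 10 min; fluorescence read at 485/525 nm.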
# L3MBTL1 block – qHTS Assay for the Inhibitors of L3MBTL1. Potency, µM (series often up to 57.1 µM), for the others: at the highest dose activity, negative = inhibition, hits mostly inhibitors. 230,000 tested, 0.66% active. AlphaScreen L3MBTL1–H3K9me1 peptide binding; also: potency is read from the fitted curve at half-maximal effect; nearly all actives have a fitted effect of over 60% in size
#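 AlphaScreen proximity signal between nickel-chelate acceptor and streptavidin donor beads (final 10 ug/mL) reports binding of 50 nM L3MBTL1 to 75 nM biotin-H3 K9me1 peptide; complex incubated with compounds 30 min at room temperature; cefsulodin titration as control.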
# USP2a block – qHTS Assay for Inhibitors of Ubiquitin-specific Protease USP2a Using CHOP2 as the Reporter; Ubiquitin carboxyl-terminal hydrolase 2 (Homo sapiens), O75604; USP2 core, Ub-CHOP2 coupled fluorogenic reporter, 485/531; Potency, µM (highest dose often 38.3 µM), without a hit: at the top dose activity change, negative = inhibition, hits mostly inhibitors; 330,000 tested, 0.01% active;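 also: potency is read from the fitted curve at half-maximal effect; plate controls were DMSO wells for no effect and full inhibition by NEM control for full effect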
#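 Deubiquitinase activity read as fluorescence (485/531 nm) after Ub-CHOP2 cleavage activates the enterokinase reporter on its substrate; USP2 core 10nM, Ub-CHOP2 and substrate 25nM each, 30min compound preincubation then 60min RT; data normalized to NEM, curves fitted.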
# uPA generation – qHTS for Inhibitors of Cell Surface uPA Generation; AID 540303, 2011; 330,000 tested, 0.31% active; cell surface uPA generation assay, qHTS; Potency, µM (titrated, usually from 38.3 µM), without a hit: top-dose activity change, negative = inhibition, most hits filed as inhibitors; active = well fitted inhibition curve with a large enough effect; inconclusive = small, poorly fitted or top-dose-only effect; inactive = no such curve, though single readings can be large or run the other way; tested in mouse RAW 264.7 cells; also: potency is read from the fitted curve at half-maximal effect; nearly all actives have a fitted effect of over 55% in size
# CtBP-E1A inh – qHTS Assay for Inhibitors of the CtBP/E1A Interaction; CtBP / adenovirus E1A interaction (AlphaScreen); AlphaScreen GST-E1A/His-CtBP binding, 1536-well; stronger effect = lower value; activity change, % (no concentration beside the values); 340,000 tested, 0.49% active; AID 651724, 2012; in the data active = activity change below about -65%; inconclusive = mostly about -30% to -63%
#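 GST-E1A and His-tagged CtBP (125 nM each as 5X stock) were preincubated with pin-transferred compound for 2 h at 37 °C in the dark, then glutathione donor and nickel acceptor beads were added for 1 h before AlphaScreen reading.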
# An asterisk follows results filed as active; ? = inconclusive; . = no result shown. The list is not random: actives were taken first. Their share in the collection is about 1.2%. Unless noted, calls follow the shape of the dose curve; as a rule, active = well fitted curve in the direction sought with a large enough effect; inconclusive = small, poorly fitted or top-dose-only effect, or another doubt; inactive = no such curve, though single readings can be large; an effect the other way counts as inactive or inconclusive. Unless noted, % is scaled to controls: 0 for no effect and ±100 for the full control effect.
SMILES,Six1-Eya2 inh,Eya2 inh,L3MBTL1 block,USP2a block,uPA generation,CtBP-E1A inh
Cc1ccc(C(C[N+](=O)[O-])c2c(N)n(C)c(=O)n(C)c2=O)cc1 (centres undefined),4.6,11.6%,.,0.8%,10µM*,3.2
C=CCNC(=S)Nc1ccc2nsnc2c1,13.6,-0.4%,-3.7%,3.9%,-5.1%,-2.1
Cc1nn(CC(=O)c2ccc(Cl)s2)c(C)c1[N+](=O)[O-],-0.6,11.0%,-10.7%,3.4%,6.3%,-3.0
O=c1cc2oc3cc(O)c(O)cc3c(-c3ccccc3O)c-2cc1O,?,?,0.794µM*,?,-12.8%,.
Oc1ccccc1N=N/C(=N/Nc1ccccc1O)c1ccccc1,-2.1,19.0%,-9.4%,1.0%,12.6%,-0.9
N#C/C(=N/Nc1ccc(OC(F)(F)F)cc1)C(N)=S,-14.2,-3.2%,-26.5%,1.4%,7.94µM*,.
COc1ccc(CNCc2c(C(=O)N(C)C)nc3ccc(Cl)cn23)c(OC)c1,5.5,4.5%,6.3%,0.2%,-2.6%,.
Cc1ccc2nc(N3C(=O)C(O)=C(C(=O)c4ccc(C)o4)C3c3ccco3)sc2c1 (centres undefined),-3.5,-11.8%,?,0.1%,-9.1%,-1.0
CCN(CC)c1ccc(N=Cc2ccccc2[N+](=O)[O-])cc1,-79.9*,13.2%,28.2µM*,4.5%,-5.1%,15.9
COc1ccc(N=Nc2ccc(O)c3ncccc23)cc1,-86.1*,8.6%,.,2.0%,?,.
Cc1c(NC(=O)C(C)OC(=O)c2ccc(NC(=O)CC#N)cc2)c(=O)n(-c2ccccc2)n1C (centres undefined),2.2,11.3%,3.2%,-0.1%,1.3%,3.2
O=C(NN1C(=O)/C(=C/c2cc([N+](=O)[O-])ccc2O)SC1=S)c1ccccc1O,.,-6.8%,4.47µM*,-0.6%,.,.
COc1ccc2nc(C)cc(SCC(=O)N/N=C/c3ccc(O)cc3O)c2c1,-73.8*,3.2%,-5.2%,1.5%,-11.4%,-69.8*
COc1ccc(CN(CC(=O)NCc2ccc(F)cc2)C(=O)c2csnn2)cc1,5.9,-2.2%,.,0.7%,-1.2%,6.0
COc1c2ccoc2cc2oc(C)cc(=O)c12,1.5,.,.,.,15.2%,2.9
C=CCNc1ncnc2c1cnn2-c1cccc(C)c1,-9.3,-35.8%,4.1%,-0.1%,?,-1.6
O=C(Cn1c(=O)c2sccc2n(Cc2cccc([N+](=O)[O-])c2)c1=O)NCCc1ccccc1,-21.0,1.5%,4.9%,1.9%,-4.0%,0.0
Cc1oc(-c2ccc(Cl)cc2)cc1-c1nn2c(-c3ccco3)nnc2s1,.,14.4%,-11.6%,-1.6%,.,.
CCCCC(CCC(=O)Nc1ccn(-c2ccccc2)n1)C(=O)O (centres undefined),2.6,39.8µM*,-3.0%,11.1%,2.0%,0.4
CN=c1scc(-c2cccs2)n1/N=C/c1ccccc1O,-19.2,2.7%,-25.3%,-4.8%,-8.8%,-17.8
CCOC(=O)C1=CNS(=O)(=O)NC1c1ccc(C)cc1 (centres undefined),8.8,-4.9%,16.1%,-0.5%,8.9%,5.9
COc1ccc(S(=O)(=O)N/N=C\c2ccc([N+](=O)[O-])o2)c(OC)c1,-9.6,7.9%,.,0.9%,?,-3.9
O=C(Oc1cccc2cccnc12)c1cccc(N2C(=O)C3C4CCC(C4)C3C2=O)c1 (centres undefined),-86.8*,-1.8%,?,1.4%,-6.5%,-12.2
Cc1ccc(/C=C2\SC(=S)N(/N=C/c3cc([N+](=O)[O-])ccc3O)C2=O)o1,-88.9*,6.4%,.,?,-1.1%,-92.6*
O=[N+]([O-])c1ccc(/C=N\NS(=O)(=O)c2ccc(F)cc2)o1,-0.7,-18.6%,.,1.2%,8.91µM*,-11.1
SMILES,Six1-Eya2 inh,Eya2 inh,L3MBTL1 block,USP2a block,uPA generation,CtBP-E1A inh
O=C(CSc1nnc(CNC(=O)c2ccc(F)cc2)o1)Nc1nccs1,-88.0*,3.9%,.,1.8%,6.6%,-86.6*
O=[N+]([O-])c1cc(CN2CCN(c3ccccc3)CC2)c(O)c2ncccc12,-90.8*,3.1%,3.98µM*,-7.2%,-15.4%,-94.6*
Nc1c(C(=O)O)ccc2c1C(=O)c1ccccc1C2=O,-28.5,6.4%,-21.0%,-6.4%,-3.7%,?
OCc1ccnc2c(O)cccc12,-89.2*,-10.7%,-85.4%,0.5%,-0.6%,-92.2*
COC(=O)c1[nH]c2c(c1C)C(=O)CC(c1cc(OC)ccc1OC)C2 (centres undefined),-6.0,7.2%,2.4%,0.7%,5.62µM*,3.2
COc1ccccc1C(=O)N=c1sc2c(C)ccc(OC)c2n1C,-3.9,-8.5%,6.9%,0.8%,-1.9%,0.1
O=C(O)c1ccc2nc(-c3ccco3)c(-c3ccco3)nc2c1,?,0.7%,2.24µM*,0.7%,-8.6%,-25.4
Cc1nnc2ccc(-c3cccc(NC(=O)c4ccc(Cl)nc4)c3)nn12,0.0,-5.4%,.,3.5%,0.6%,-28.5
S=C(Nc1ccccc1)c1ccccn1,-84.3*,9.2%,.,-7.5%,-4.3%,-75.4*
COc1cccc(C=O)c1OC(=O)N1CCOCC1,-7.6,-10.0%,.,10.3%,-4.9%,-16.2
COc1cccc(/C=N/NC(=O)CNC(=O)c2cccnc2)c1O,-71.2*,7.9%,.,5.9%,-9.7%,-86.9*
Oc1c(C(Nc2ccccn2)c2ccccn2)ccc2cccnc12 (centres undefined),-95.0*,16.8%,28.2µM*,-1.5%,-13.3%,-94.8*
CN(C)c1ccc(/C=C/C=C2/SC(=S)N(c3ccccc3)C2=O)cc1,-68.7*,-2.3%,4.47µM*,3.8%,7.6%,-65.8*
COc1ccc(NC(=O)c2ccc(N3CCCC3=O)cc2)cc1Cl,1.1,4.1%,-8.1%,7.0%,5.3%,4.8
O=[N+]([O-])c1ccc(O)c(/C=N/n2cnc3ccccc32)c1,0.1,4.8%,7.7%,2.5%,1.2%,3.1
OCCN(Cc1ccccc1)Cc1ncccc1O,-15.5,.,.,.,-1.3%,-11.8
CC1(C)CCCN(C(=O)c2coc(=O)c(Br)c2)C1,?,6.4%,6.31µM*,-0.5%,3.1%,9.5
C=CCN(CC=C)C(=S)Nc1ccc2nsnc2c1,12.4,4.1%,8.91µM*,0.9%,1.8%,.
c1ccc(-c2cn3c(n2)-c2ccccc2C3)cc1,-16.0,-6.3%,-10.8%,-0.9%,6.31µM*,-2.9

# Screening results from PubChem.
